In all, about 5,500 compounds went through this assay and about 2,000 (36%) were called active. Roughly 18% stayed inconclusive and do not appear here. Cut-off read from the data, not from the text of the source: active = normalized growth mostly below about 0.91 (no sharp cut-off); inconclusive = no clear call, values can overlap the other calls; inactive = mostly above about 0.92. The list shows a part of the results.
Assay: chemical genetic growth profiling, strain panel (AID 1159580);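 note: tested at 20 µM; growth read once vehicle control cultures reached saturation at 30 °C; 1 = growth at the plate median or of vehicle wells; lower values mean less growth of the strain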
Details: S. cerevisiae deletion strains, growth OD

Measured: normalized growth

CC1CC2C3CC(F)C4=CC(=O)C=CC4(C)C3(F)C(O)CC2(C)C1(O)C(=O)CO (centres undefined)
inactive: locus YAL013W, strain DEP1, stronger effect = lower value 1.03 | locus YAL021C, strain ccr4, stronger effect = lower value 0.997 | locus YAL026C, strain drs2, stronger effect = lower value 1 | locus YAL030W, strain snc1, stronger effect = lower value 1 | locus YBL061C, strain skt5, stronger effect = lower value 0.996 | locus YBR009C, strain hhf1, stronger effect = lower value 0.997 | locus YBR021W, strain FUR4, stronger effect = lower value 1.03 | locus YBR023C, strain chs3, stronger effect = lower value 0.988 | locus YBR171W, strain sec66, stronger effect = lower value 0.997 | locus YBR229C, strain ROT2, stronger effect = lower value 1.01 | locus YBR231C, strain swc5, stronger effect = lower value 0.992 | locus YBR279W, strain paf1, stronger effect = lower value 0.989 | locus YCL011C, strain gbp2, stronger effect = lower value 0.992 | locus YCL016C, strain dcc1, stronger effect = lower value 0.98 | locus YCL029C, strain bik1, stronger effect = lower value 1.03 | locus YCL061C, strain MRC1, stronger effect = lower value 0.999 | locus YCL069W, strain vba3, stronger effect = lower value 1.01 | locus YCR088W, strain abp1, stronger effect = lower value 1 | locus YDL005C, strain med2, stronger effect = lower value 0.993 | locus YDL035C, strain GPR1, stronger effect = lower value 1.05 | locus YDL040C, strain nat1, stronger effect = lower value 0.997 | locus YDL074C, strain BRE1, stronger effect = lower value 1.09 | locus YDL101C, strain DUN1, stronger effect = lower value 1.02 | locus YDL134C, strain PPH21, stronger effect = lower value 1.01 | locus YDL185W, strain tfp1, stronger effect = lower value 1.03 | locus YDL192W, strain arf1, stronger effect = lower value 1.03 | locus YDR001C, strain nth1, stronger effect = lower value 1.01 | locus YDR069C, strain doa4, stronger effect = lower value 1.01 | locus YDR101C, strain arx1, stronger effect = lower value 1.02 | locus YDR137W, strain rgp1, stronger effect = lower value 0.995 | locus YDR150W, strain NUM1, stronger effect = lower value 1.03 | locus YDR159W, strain sac3, stronger effect = lower value 1.01 | locus YDR162C, strain NBP2, stronger effect = lower value 1.02 | locus YDR195W, strain ref2 0.968 | locus YDR297W, strain sur2, stronger effect = lower value 0.99 | locus YDR318W, strain mcm21, stronger effect = lower value 1.05 | locus YDR334W, strain swr1, stronger effect = lower value 0.994 | locus YDR335W, strain msn5, stronger effect = lower value 1 | locus YDR388W, stronger effect = lower value 1.01 | locus YDR392W, strain spt3, stronger effect = lower value 0.995 | locus YDR502C, strain sam2, stronger effect = lower value 1.02 | locus YEL003W, strain gim4, stronger effect = lower value 1.01 | locus YEL037C, strain rad23, stronger effect = lower value 1 | locus YEL061C, strain CIN8 (second series), stronger effect = lower value 1.01 | locus YEL061C, strain CIN8, stronger effect = lower value 1.01 | locus YER015W, strain faa2, stronger effect = lower value 1 | locus YER016W, strain bim1, stronger effect = lower value 0.995 | locus YER110C, stronger effect = lower value 1.03 | locus YER111C, strain swi4, stronger effect = lower value 1 | locus YER155C, strain BEM2 (second series), stronger effect = lower value 1.03 | locus YER155C, strain BEM2, stronger effect = lower value 0.999 | locus YER167W, strain BCK2, stronger effect = lower value 1.05 | locus YFR010W, strain ubp6, stronger effect = lower value 1.01 | locus YGL078C, strain dbp3, stronger effect = lower value 1.02 | locus YGL086W, strain mad1, stronger effect = lower value 1.04 | locus YGL167C, strain pmr1, stronger effect = lower value 0.991 | locus YGL173C, strain kem1, stronger effect = lower value 1.01 | locus YGL227W, strain vid30, stronger effect = lower value 0.998 | locus YGL240W, strain doc1, stronger effect = lower value 1 | locus YGL248W, strain PDE1, stronger effect = lower value 1.01 | locus YGL253W, strain hxk2, stronger effect = lower value 0.983 | locus YGR078C, strain PAC10, stronger effect = lower value 1.04 | locus YGR135W, strain pre9, stronger effect = lower value 1.03 | locus YGR229C, strain SMI1, stronger effect = lower value 1.02 | locus YGR252W, strain gcn5, stronger effect = lower value 1.06 | locus YHR013C, strain ard1, stronger effect = lower value 0.985 | locus YHR027C, strain rpn1, stronger effect = lower value 1.01 | locus YHR030C, strain SLT2, stronger effect = lower value 1.02 | locus YHR079C, strain IRE1 (second series), stronger effect = lower value 1.02 | locus YHR094C, strain hxt1, stronger effect = lower value 1.02 | locus YHR129C, strain ARP1, stronger effect = lower value 1.01 | locus YHR142W, strain chs7, stronger effect = lower value 0.995 | locus YHR200W, strain rpn10, stronger effect = lower value 1.03 | locus YIL066C, strain RNR3, stronger effect = lower value 1.04 | locus YIL073C, strain SPO22, stronger effect = lower value 1.1 | locus YIL125W, strain kgd1, stronger effect = lower value 1.02 | locus YIR030C, strain dcg1, stronger effect = lower value 1.02 | locus YJL092W, strain hpr5, stronger effect = lower value 1 | locus YJL095W, strain BCK1 (second series), stronger effect = lower value 0.997 | locus YJL095W, strain BCK1, stronger effect = lower value 1.02 | locus YJL115W, strain asf1, stronger effect = lower value 1.01 | locus YJL129C, strain trk1, stronger effect = lower value 0.997 | locus YJL134W, strain LCB3, stronger effect = lower value 1.02 | locus YJL154C, strain vps35, stronger effect = lower value 1.01 | locus YJL164C, strain tpk1, stronger effect = lower value 1.01 | locus YJL166W, strain qcr8, stronger effect = lower value 0.993 | locus YJL168C, strain set2, stronger effect = lower value 1.02 | locus YJL187C, strain SWE1 (second series), stronger effect = lower value 1.02 | locus YJL187C, strain SWE1, stronger effect = lower value 0.986

Source: PubChem BioAssay AID1159580 (chemical genetic matrix, 2015)
